In PubChem BioAssay (Tox21) one finds Potency and activation data, which are given here for 66 compounds.

Inconclusive results are not listed. Where a call stands in place of a potency, no number is given. Values without a mark were called inactive. The source made the active and inactive calls. Calls come from the whole dose curve.

This test has as its target Beta-2 adrenergic receptor (Homo sapiens) (UniProt P07550). The experiment in a line: Adrenergic beta2 receptor (ADRB2) small molecule agonists, cell-based qHTS assay (AID 1963593).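 For activation: CHO cells stably overexpressing human ADRB2.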 In a few lines:
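CHO cells stably over-expressing ADRB2 were plated overnight at 37C, then dosed with compounds plus a stimulation mix containing 100uM IBMX and 25uM Ro-20-1724 for 0.5hr at room temperature. cAMP was measured by HTRF competition, 1hr.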
Potency is the fitted concentration of half-maximal effect.

Sequence of Beta-2 adrenergic receptor (Homo sapiens) (P07550 whole entry, looked up): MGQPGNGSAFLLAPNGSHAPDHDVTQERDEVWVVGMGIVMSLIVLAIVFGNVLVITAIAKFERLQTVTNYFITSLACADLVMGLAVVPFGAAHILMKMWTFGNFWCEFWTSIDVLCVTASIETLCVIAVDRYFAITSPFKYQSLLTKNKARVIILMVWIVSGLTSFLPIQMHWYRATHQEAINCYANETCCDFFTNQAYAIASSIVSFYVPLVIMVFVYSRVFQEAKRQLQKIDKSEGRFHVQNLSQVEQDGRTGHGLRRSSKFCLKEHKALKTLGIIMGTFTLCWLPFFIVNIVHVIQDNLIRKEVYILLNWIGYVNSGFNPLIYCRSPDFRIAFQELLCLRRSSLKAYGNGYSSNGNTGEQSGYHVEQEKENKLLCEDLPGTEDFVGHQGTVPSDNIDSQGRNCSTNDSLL

Take `CCCCNC(=O)n1c(NC(=O)OC)nc2ccccc21`: the Potency result is “inactive”. As for `CCC(C)(C)c1ccc(O)cc1`, the Potency entry is “inactive”. Turning to `Cc1ccc(N)c(N)c1`, the Potency entry was “inactive”. On to `OC(O)C(Cl)(Cl)Cl`, for which the Potency entry was “inactive”. In the case of `CC(=O)CC(c1ccc(Cl)cc1)c1c(O)c2ccccc2oc1=O` (stereo unspecified), the Potency result was “inactive”. On to `ClCC1CO1` (stereo unspecified), for which the Potency result was “inactive”. The same measure, in the same setting: then `Cc1ccc(N)cc1`, with “inactive”; and `CNC(=O)Oc1c(C(C)(C)C)cc(C)cc1C(C)(C)C`, with “inactive”. Same read-out and setting: then `ClC1=C(Cl)C2(Cl)C3C(Cl)C(Cl)CC3C1(Cl)C2(Cl)Cl` (stereo unspecified), with 54.5 µM (active). With `OCCOc1ccccc1`, the Potency entry was “inactive”.

As to `CCCOC(=O)c1cncn1C(C)c1ccccc1` (stereo unspecified), the Potency entry was “inactive”. For the compound `CC(C)(OOC(C)(C)c1ccccc1)c1ccccc1`, the Potency entry is “inactive”. Consider `O=C(Cl)OCCOCCOC(=O)Cl`, for which the Potency result is “inactive”. In the case of `CC(C)=CCN1CC[C@@]2(C)c3cc(O)ccc3C[C@@H]1[C@@H]2C`, the Potency entry was “inactive”. With `CCCC(C)(COC(N)=O)COC(=O)NC(C)C` (stereo unspecified), the Potency entry was “inactive”. Regarding `CC(=O)[O][Hg][c]1ccccc1`, the Potency is 4.73 µM (active). Same read-out and setting: then `C#CCOS(=O)OC1CCCCC1Oc1ccc(C(C)(C)C)cc1` (stereo unspecified), with “inactive”; and `O=P(Cl)(Cl)Cl`, with “inactive”; and `CC(C)C1(C)N=C(c2ncccc2C(=O)O)NC1=O` (stereo unspecified), with “inactive”. In the case of `c1ccc2c(c1)CCCC2`, the Potency entry was “inactive”. For the compound `CC(C)NC(C)C`, the Potency entry is “inactive”. On to `Cc1cc(Cl)ccc1OCCCC(=O)O`, for which the Potency result was “inactive”. `CC1(C)C(=O)NC(=O)NC1=O`: the Potency entry is “inactive”. On to `CC(C)Nc1nc(Cl)nc(NC(C)C)n1`, for which the Potency entry is “inactive”. As to `CCCCCBr`, the Potency entry was “inactive”.

Regarding `COC[C@H](C)N(C(=O)CCl)c1c(C)csc1C`, the Potency entry is “inactive”.

As for `CSc1nc(NC(C)C)nc(NC(C)C)n1`, the Potency entry is “inactive”. On to `C[C@]12CC[C@H]3[C@@H](CCC4=CC(=O)CC[C@@H]43)[C@@H]1CC[C@@H]2O`, for which the Potency result is “inactive”. For `Cc1cccc([N+](=O)[O-])c1`, the Potency entry is “inactive”.

Take `COC(C)(C)CCCC(C)C/C=C/C(C)=C/C(=O)OC(C)C` (stereo unspecified): the Potency entry is “inactive”. On to `O=C1c2ccccc2C(=O)N1SC(Cl)(Cl)Cl`, for which the Potency was 21.7 µM (active). Same read-out and setting: then `CN(C)C(=O)Nc1cccc(C(F)(F)F)c1`, with “inactive”; and `CC(C)(O)C#N`, with “inactive”; and `Oc1c(Cl)c(Cl)c(Cl)c(Cl)c1Cl`, with “inactive”. On the same count and under the same terms, then `CC(=O)C(C)(C)C`, with “inactive”; and `Cc1ccc(N=C=O)cc1N=C=O`, with “inactive”; and `C=C(C)C(=O)OCC1CO1` (stereo unspecified), with “inactive”. For `CCCN(CCC)c1c([N+](=O)[O-])cc(C(C)C)cc1[N+](=O)[O-]`, the Potency entry was “inactive”. Regarding `N#CCBr`, the Potency entry was “inactive”. On to `Brc1c(Br)c(Br)c(Oc2c(Br)c(Br)c(Br)c(Br)c2Br)c(Br)c1Br`, for which the activation is -14.9% [at 19 µM]. Take `CN(C)c1ccc(C(=O)c2ccc(N(C)C)cc2)cc1`: the Potency entry was “inactive”. For the compound `Cl/C=C\C[N+]12CN3CN(CN(C3)C1)C2`, the Potency result was “inactive”. Same read-out and setting: then `O=C(O)c1ccc(=O)[nH]c1`, with “inactive”. As to `CCN(CC)C(=O)C(C)Oc1cccc2ccccc12` (stereo unspecified), the Potency entry was “inactive”. `CC1(C)C(C=C(Cl)Cl)C1C(=O)OC(C#N)c1cccc(Oc2ccccc2)c1` (stereo unspecified): the Potency entry was “inactive”.

Take `CC1OC(C)OC(C)O1` (stereo unspecified): the Potency result is “inactive”. `O=C(O)C(Cl)(Cl)Cl`: the Potency result is “inactive”. `N#Cc1nn(-c2c(Cl)cc(C(F)(F)F)cc2Cl)c(N)c1S(=O)C(F)(F)F` (stereo unspecified): the Potency result is “inactive”. As for `CCCCCCCCCCOC(=O)c1ccccc1C(=O)OCCCCCCCCCC`, the Potency result is “inactive”. The same measure, in the same setting: then `COP(=S)(OC)SCn1nnc2ccccc2c1=O`, with “inactive”.

Regarding `Cc1ccccc1N`, the Potency result was “inactive”. Take `O=C(CCN1CC1)OCC(CO)(COC(=O)CCN1CC1)COC(=O)CCN1CC1`: the Potency entry was “inactive”. With `Oc1ccccc1Cl`, the Potency entry was “inactive”. For the compound `Cc1ccc2cc(C)ccc2c1`, the Potency result is “inactive”. Take `c1ccc(-c2cccc(-c3ccccc3)c2)cc1`: the Potency entry is “inactive”. On to `c1ccc(N2CCNCC2)cc1`, for which the Potency result is “inactive”. Still for that read-out and setting: then `CN(C)c1ccccc1`, with “inactive”. Consider `C1=Cc2cccc3cccc1c23`, for which the Potency result was “inactive”. Still for that read-out and setting: then `O=C(O)C1C2CCC(O2)C1C(=O)O` (stereo unspecified), with “inactive”; and `Oc1ccccc1-c1ccccc1`, with “inactive”. For `CCCOC(=O)c1ccccc1C(=O)OCCC`, the Potency result is “inactive”. On to `O=NN1CCOCC1`, for which the Potency entry was “inactive”. For the compound `c1ccc(Nc2ccc3ccccc3c2)cc1`, the Potency entry is “inactive”.

As to `Cc1ccc(-c2nc3ccc(C)cn3c2CC(=O)N(C)C)cc1`, the Potency result is “inactive”. Consider `CCOP(=S)(OCC)Oc1nc(Cl)c(Cl)cc1Cl`, for which the Potency result was “inactive”. For `CNC(=O)Oc1cccc2ccccc12`, the Potency entry is “inactive”.
